Test results published in PubChem BioAssay (Tox21).
Where “and” joins values, the source holds several entries; their conditions need not be identical. Equal values may be shown once. Records with an inconclusive call do not appear. A call without a number means that no potency is given here. Where a structure was tested more than once in an assay, its records may differ in their call. Calls of active or inactive are those of the source. Unless noted, calls come from the whole dose curve; as a rule, active = well fitted cell-killing curve with a large enough effect in the repeat runs (not every such curve was filed as active); inconclusive = weak or mixed curves, or effect the other way; inactive = no such curve, though single readings can be large or run the other way.

Target: Nuclear receptor subfamily 1 group I member 3 (Homo sapiens) (UniProt Q14994)
Test: qHTS assay to identify small molecule agonists of the constitutive androstane receptor (CAR) signaling pathway (AID 1224839; active = well fitted activation curve with a large enough effect in the repeat runs; note: nearly all actives have a fitted effect of over 15% in size;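 for activation: HepG2 cells stably carrying human CAR and a CYP2B6 luciferase reporter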)
Details: HepG2 hCAR CYP2B6-luciferase, agonist mode, 24 h; series mostly up to 92.4 µM
Summary of the method: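 Compounds tested at 15 concentrations on HepG2 cells stably harbouring hCAR and CYP2B6-2.2kb reporter constructs, co-treated with PK11195 (0.75 uM final), 24 h at 37 C; luminescent reporter signal quantified.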
Potency is the fitted concentration of half-maximal effect.

Sequence of Nuclear receptor subfamily 1 group I member 3 (Homo sapiens) (Q14994 whole entry, looked up): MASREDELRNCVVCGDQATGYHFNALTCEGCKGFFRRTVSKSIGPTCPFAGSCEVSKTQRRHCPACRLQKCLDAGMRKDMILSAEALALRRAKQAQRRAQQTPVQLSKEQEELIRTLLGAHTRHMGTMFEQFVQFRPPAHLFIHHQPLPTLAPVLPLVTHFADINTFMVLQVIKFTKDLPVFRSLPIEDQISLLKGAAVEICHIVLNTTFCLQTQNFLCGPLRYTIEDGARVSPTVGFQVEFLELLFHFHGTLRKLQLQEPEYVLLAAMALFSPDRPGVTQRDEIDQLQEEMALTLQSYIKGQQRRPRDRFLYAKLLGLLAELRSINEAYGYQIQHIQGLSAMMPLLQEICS

SMILES | Potency | activation
Nc1ccc(Cc2ccc(N)c(Cl)c2)cc1Cl | 16.7 µM (active) | 
CCCCCCCCCCCCCCCC[N+](C)(C)C | inactive | 
CC(=O)O[C@H]1CC[C@@]2(C)C(=CC[C@@H]3[C@@H]2CC[C@]2(C)C(=O)CC[C@@H]32)C1 | inactive | 
c1ccc2c(c1)OCC(C1=NCCN1)O2 (stereo unspecified) | inactive | 
CCCOCC(=Nc1ccc(Cl)cc1C(F)(F)F)n1ccnc1 | 48.5 µM (active) | 
Cc1cc(C(C)(C)c2cc(C)c(O)c(C)c2)cc(C)c1O | 4.69 µM (active) | 
CCc1nn(C)c(C(=O)NCc2ccc(C(C)(C)C)cc2)c1Cl | inactive | 
CCCCCCCCc1ccc(O)cc1 | 48.9 µM (active) | 
O=C(CCCN1CCC2(CC1)C(=O)NCN2c1ccccc1)c1ccc(F)cc1 | inactive | 
Cc1cc(SCc2sc(-c3ccc(C(F)(F)F)c(F)c3)nc2C)ccc1OCC(=O)O | inactive | 
Clc1ccc(COC(Cn2ccnc2)c2ccc(Cl)cc2Cl)cc1 (stereo unspecified) | inactive | 
N#Cc1c(-c2ccc(Cl)cc2)[nH]c(C(F)(F)F)c1Br | inactive | 
CC[C@H](C)[C@H]1O[C@]2(C=C[C@@H]1C)C[C@@H]1C[C@@H](C/C=C(\C)[C@@H](O[C@H]3C[C@H](OC)[C@@H](O[C@H]4C[C@H](OC)[C@@H](O)[C@H](C)O4)[C@H](C)O3)[C@@H](C)/C=C/C=C3\CO[C@@H]4[C@H](O)C(C)=C[C@@H](C(=O)O1)[C@]34O)O2 | inactive | 
O=C(O)c1cc[c]([Hg][Cl])cc1 | inactive | 
CCCCCCCCCCCCCCC(Br)C(=O)O (stereo unspecified) | inactive | 
c1ccc(Nc2ccc3ccccc3c2)cc1 | 30.5 µM (active) and 48.6 µM (active) | 
COc1cccc(C(=O)CCN[C@@H](C)[C@H](O)c2ccccc2)c1 | inactive | 
C[CH2][Hg][N]1C(=O)C2C(C1=O)C1(Cl)C(Cl)=C(Cl)C2(Cl)C1(Cl)Cl (stereo unspecified) |  | -23.5% [at 19 µM] (inactive)
[CH3][Hg][Cl] | inactive | 
C=CC(=O)OCCCCOC(=O)C=C | inactive | 
COc1cccc2c1C(=O)c1c(O)c3c(c(O)c1C2=O)C[C@@](O)(C(=O)CO)CC3OC1CC(N2CCOC(OC)C2)C(O)C(C)O1 (stereo partly specified) | inactive | 
O=C(CCl)Nc1ccccc1 | inactive | 
O=CC(Br)(Br)Br | inactive | 

Test system: not listed separately
Test: qHTS assay to identify small molecule antagonists of the estrogen related receptor signaling pathway with the pleiotropic PPARgamma coactivator (PGC) from Tox21 10K library - cell viability counter screen (AID 1224840); note: nearly all actives have a fitted effect of over 40% in size
Details: PGC/ERR reporter cells viability, CellTiter-Fluor, 17.5 h; series mostly up to 92.4 µM
Summary of the method: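 Cell viability is measured by CellTiter-Fluor fluorescence in PGC/ERR cells that receive compounds after a 6-hour attachment period and are then incubated 17.5 hours at 37 C.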

SMILES | Potency
CC(C)OC(=O)C(O)(c1ccc(Cl)cc1)c1ccc(Cl)cc1 | inactive
CCCCCCCCCCCCCCCC[N+](C)(C)C | inactive and 61.1 µM (active)
CC(=O)O[C@H]1CC[C@@]2(C)C(=CC[C@@H]3[C@@H]2CC[C@]2(C)C(=O)CC[C@@H]32)C1 | inactive
CN(C)C(=S)S | 2.15 µM (active) and 12.2 µM (active)
O=C(CCCN1CCC2(CC1)C(=O)NCN2c1ccccc1)c1ccc(F)cc1 | inactive
Cc1cc(SCc2sc(-c3ccc(C(F)(F)F)c(F)c3)nc2C)ccc1OCC(=O)O | inactive
CCCCN(CCCC)C(=S)[S-].CCCCN(CCCC)C(=S)[S-].[Zn+2] | 13.7 µM (active)
Clc1ccc(COC(Cn2ccnc2)c2ccc(Cl)cc2Cl)cc1 (stereo unspecified) | 50.8 µM (active) and 54.3 µM (active)
CC(C)(C)C(O)C(Oc1ccc(-c2ccccc2)cc1)n1cncn1 (stereo unspecified) | inactive
N#Cc1c(-c2ccc(Cl)cc2)[nH]c(C(F)(F)F)c1Br | 1.54 µM (active)
CC[C@H](C)[C@H]1O[C@]2(C=C[C@@H]1C)C[C@@H]1C[C@@H](C/C=C(\C)[C@@H](O[C@H]3C[C@H](OC)[C@@H](O[C@H]4C[C@H](OC)[C@@H](O)[C@H](C)O4)[C@H](C)O3)[C@@H](C)/C=C/C=C3\CO[C@@H]4[C@H](O)C(C)=C[C@@H](C(=O)O1)[C@]34O)O2 | 28.7 µM (active)
O=C(O)c1cc[c]([Hg][Cl])cc1 | 13.7 µM (active)
c1ccc(Nc2ccc3ccccc3c2)cc1 | inactive
CCC(C)c1cc([N+](=O)[O-])cc([N+](=O)[O-])c1OC(=O)C=C(C)C (stereo unspecified) | 30.6 µM (active)
COc1cccc(C(=O)CCN[C@@H](C)[C@H](O)c2ccccc2)c1 | inactive
C[CH2][Hg][N]1C(=O)C2C(C1=O)C1(Cl)C(Cl)=C(Cl)C2(Cl)C1(Cl)Cl (stereo unspecified) | 13 µM (active)
NC(=O)c1ccc(N)nc1 | inactive
[CH3][Hg][Cl] | 38.5 µM (active)
C=CC(=O)OCCCCOC(=O)C=C | 48.6 µM (active)
COc1cccc2c1C(=O)c1c(O)c3c(c(O)c1C2=O)C[C@@](O)(C(=O)CO)CC3OC1CC(N2CCOC(OC)C2)C(O)C(C)O1 (stereo partly specified) | inactive
O=C(CCl)Nc1ccccc1 | 24.3 µM (active)
O=CC(Br)(Br)Br | 15.3 µM (active)

Test system: not listed separately
Test: qHTS assay to identify small molecule antagonists of the estrogen related receptor signaling pathway with the pleiotropic PPARgamma coactivator (PGC) from Tox21 10K library (AID 1224841; call rule not given here; note: actives are mostly falling curves and most rising ones were filed inactive; nearly all actives have a fitted effect of over 50% in size)
Details: PGC/ERR reporter cell line, ONE-Glo luciferase, 18 h; series mostly up to 92.4 µM
Summary of the method: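 Cells stably carrying the PGC/ERR reporter, seeded at 2,000 per well, received pin-transferred compounds 6 h post-plating. Exposure lasted 18 h at 37 C. Signal: One-Glo luminescence.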

SMILES | Potency
Nc1ccc(Cc2ccc(N)c(Cl)c2)cc1Cl | 13.2 µM (active)
CC1(c2ccc(Oc3ccccc3)cc2)OC(=O)N(Nc2ccccc2)C1=O (stereo unspecified) | 4.89 µM (active)
O=C(CBr)c1ccc(O)cc1 | inactive
CC(C)CC(C)Nc1ccc(Nc2ccccc2)cc1 (stereo unspecified) | 60.1 µM (active)
CC(C)(C)C(O)/C(=C\c1ccc(Cl)cc1Cl)n1cncn1 (stereo unspecified) | 29.4 µM (active)
CCc1nn(C)c(C(=O)NCc2ccc(C(C)(C)C)cc2)c1Cl | 0.0611 µM (active)
O=C(CCCN1CCC2(CC1)C(=O)NCN2c1ccccc1)c1ccc(F)cc1 | inactive
Cc1cc(SCc2sc(-c3ccc(C(F)(F)F)c(F)c3)nc2C)ccc1OCC(=O)O | inactive
CC(C)(C)C(O)C(Oc1ccc(-c2ccccc2)cc1)n1cncn1 (stereo unspecified) | 54.5 µM (active)
N#Cc1c(-c2ccc(Cl)cc2)[nH]c(C(F)(F)F)c1Br | 0.486 µM (active)
CC[C@H](C)[C@H]1O[C@]2(C=C[C@@H]1C)C[C@@H]1C[C@@H](C/C=C(\C)[C@@H](O[C@H]3C[C@H](OC)[C@@H](O[C@H]4C[C@H](OC)[C@@H](O)[C@H](C)O4)[C@H](C)O3)[C@@H](C)/C=C/C=C3\CO[C@@H]4[C@H](O)C(C)=C[C@@H](C(=O)O1)[C@]34O)O2 | 7.2 µM (active)
c1ccc(Nc2ccc3ccccc3c2)cc1 | inactive
COc1cccc(C(=O)CCN[C@@H](C)[C@H](O)c2ccccc2)c1 | inactive
C=CC(=O)OCCCCOC(=O)C=C | inactive
COc1cccc2c1C(=O)c1c(O)c3c(c(O)c1C2=O)C[C@@](O)(C(=O)CO)CC3OC1CC(N2CCOC(OC)C2)C(O)C(C)O1 (stereo partly specified) | 0.266 µM (active)
O=C(CCl)Nc1ccccc1 | 8.63 µM (active)
